# In PubChem BioAssay (EPA / NIEHS):
# Where “and” joins values, the source holds several entries; their conditions need not be identical. Identical values can stand only once. Results filed as inconclusive are left out. A structure can be active in one record and inactive in another. Calls of active or inactive are those of the source. How the source made its calls, unless noted: active means hit-call score of the fitted dose curve at least 0.9, where 1 is the maximum; inactive means score below 0.9.
# Tests used:
# [1] = CCTE_Mundy_HCI_Cortical_Synap_Neur_Matur_NeuriteSpotCountPerNeuriteLength: CCTE's Synaptogenesis and Neurite Maturation Assay in rat cortical cells for Neurite Spot Count per Neurite Length, Mundy Lab (AID 2284210)
# Outline: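 Primary rat cortical neurons, compound exposure DIV 7–12, 288.33 h endpoint. Hoechst, anti-MAP2 and anti-synaptophysin labelling; neurite-associated puncta per neurite length scored by automated imaging relative to DMSO controls.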
# [2] = CCTE_Mundy_HCI_Cortical_NOG_NeuriteCount: CCTE's Neurite Outgrowth Assay in rat cortical cells for Neurite Count, Mundy Lab (AID 2284212);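 further: cells fixed about two days after chemical exposure began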
# Outline: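 Neurite number per cell from high-content imaging of betaIII-tubulin immunostaining, with Hoechst nuclear counterstain.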
# [3] = CCTE_Mundy_HCI_Cortical_NOG_NeuriteLength: CCTE's Neurite Outgrowth Assay in rat cortical cells for Neurite Length, Mundy Lab (AID 2284213);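 further: neurites imaged about 48 to 50 h after chemical exposure began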
# Outline: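 Neurite length was read by high-content imaging of βIII-tubulin-labelled neurites in rat primary cortical cultures. Activity was fitted relative to DMSO.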
# [4] = CCTE_Mundy_HCI_Cortical_Synap_Neur_Matur_NeuriteLength: CCTE's Synaptogenesis and Neurite Maturation Assay in rat cortical cells for Neurite Length, Mundy Lab (AID 2284214)
# Outline: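 Rat primary cortical cultures, AraC added DIV 5, dosed DIV 7 through DIV 12 […]. Fixed, MAP2/synaptophysin immunostained with Hoechst; neurite length by high-content imaging, fitted in positive direction versus DMSO.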
# [5] = TAMU_PeakParms_SingleDonor1434_Chronotropy: Texas A&M University (TAMU) 1.5-hr Human Induced Pluripotent Stem Cell (iPSC)-derived Cardiomyocytes Calcium (Ca+2) Flux Assay for Cardiotoxicity: Chronotropy (changes in peak frequency) (AID 2284217); settings: actives raise or lower the signal
# Outline: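 iPSC-derived cardiomyocytes (single donor 1434) dosed at 0.2, 1, 10 and 100 uM in 0.5% DMSO for 1.5 h at 37C; Ca2+ dye fluorescence gave average beat frequency. Zero-beat points removed; bidirectional fit versus DMSO, POD as EC05.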
# [6] = CCTE_Mundy_HCI_Cortical_Synap_Neur_Matur_SynapseCount: CCTE's Synaptogenesis and Neurite Maturation Assay in rat cortical cells for Synapse Count, Mundy Lab (AID 2284218)
# Outline: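 Rat primary cortical cultures, AraC at DIV 5, chemical dosing DIV 7 to DIV 12 (288.33 h). Fixed cells stained for MAP2, synaptophysin and Hoechst; synapses per neuron counted by high-content imaging, loss of signal versus DMSO.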
# [7] = CCTE_Mundy_HCI_hN2_NOG_NeuriteCount: CCTE's Neurite Outgrowth Assay in human hN2 cells for Neurite Count, Mundy Lab (AID 2284219; active means hit-call score of the fitted dose curve at least 0.9, where 1 is the maximum)
# Outline: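 In this morphology assay, hNP1-derived neurons received test chemical 2 h post-plating and were fixed two days later in warm paraformaldehyde/sucrose containing Hoechst 33342. Neurites, labelled by rabbit anti-βIII-tubulin (1:800) and Alexa Fluor-488 (1:500), were counted automatically.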
# [8] = CCTE_Mundy_HCI_hN2_NOG_NeuriteLength: CCTE's Neurite Outgrowth Assay in human hN2 cells for Neurite Length, Mundy Lab (AID 2284220; active means hit-call score of the fitted dose curve at least 0.9, where 1 is the maximum)
# Outline: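 Plate hNP1-derived neurons, then add chemical 2 h later as a 1/10 dilution. Stain with anti-βIII-tubulin then Alexa Fluor-488 secondary, and image automatically to measure neurite length.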
# [9] = CCTE_Mundy_HCI_hN2_NOG_NeuronCount: CCTE's Neurite Outgrowth Assay in human hN2 cells for Neuron Count, Mundy Lab (AID 2284221; active means hit-call score of the fitted dose curve at least 0.9, where 1 is the maximum)
# Outline: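 Read-out is the number of betaIII-tubulin-positive neurons imaged by automated high-content analysis, with DMSO as negative control.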
# [10] = CCTE_Mundy_HCI_Cortical_Synap_Neur_Matur_CellBodySpotCount: CCTE's Synaptogenesis and Neurite Maturation Assay in rat cortical cells for Cell Body Spot Count, Mundy Lab (AID 2284223)
# Outline: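 Synapse number at neuronal cell bodies was quantified as synaptophysin puncta per neuron in rat cortical cultures exposed from DIV 7 to DIV 12. Values were normalised to DMSO.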
# [11] = CCTE_Mundy_HCI_hNP1_Pro_ResponderAvgInten: CCTE's Proliferation Assay in human neuroprogenitor cells, Mundy Lab (AID 2284224; active means hit-call score of the fitted dose curve at least 0.9, where 1 is the maximum;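 further: human neural progenitor cells hNP1 derived from WA09 embryonic stem cells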)
# Outline: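 Proliferation was scored as BrdU labelling intensity in human neural progenitors derived from WA09 embryonic cells, measured 26.25 hours after chemical dosing. Activity was fitted relative to DMSO.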
# [12] = UKN4_HCS_LUHMES_cell_viability: Viability Assessment in the University of Konstanz (UKN) Leist Lab Neurite Outgrowth Assay in human LUHMES cells (UKN4) (AID 2284232)
# Outline: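 LUHMES precursors differentiated 2 days, replated at 30000 cells/well without cAMP/GDNF, then compound-treated 24 h. Viability from Hoechst H-33342 and calcein-AM live staining (30 min) by high-content fluorescence imaging; bidirectional fit versus DMSO.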
# [13] = UKN2_HCS_IMR90_cell_viability: Viability Assessment in the University of Konstanz (UKN) Leist Lab Neural Crest Cell Migration Assay in human induced IMR90 Pluripotent Stem Cells (UKN2) (AID 2284233);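 further: viability of neural crest cells differentiated from IMR90 iPSC measured by calcein-AM fluorescence imaging; cells exposed to compound for 24 h after a 24 h migration phase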
# Outline: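 Human IMR90-derived neural crest cells were allowed to migrate for 24 h into a cell-free zone, then exposed to test chemicals for 24 h. Calcein-AM and Hoechst staining with high-content imaging gave viability, analysed against DMSO baseline.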
# [14] = TAMU_HCS_1.5hr_SingleDonor1434_Cytotoxicity: Cytotoxicity Assessment using High-content Screening (HCS) Fluorescent Imaging for the Texas A&M University (TAMU) 1.5-hr Human Induced Pluripotent Stem Cell (iPSC)-derived Cardiotoxicity Assay (AID 2284234; active means hit-call score of the fitted dose curve at least 0.9, where 1 is the maximum)
# Outline: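 Human iPSC-derived cardiomyocytes dosed at 0.2, 1, 10, 100 uM final (0.5% DMSO) for 90 min at 37 C. Hoechst 33342-stained nuclei counted by 10x high-content imaging; POD is EC10, a 10% drop in total cell count versus DMSO.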
# [15] = CCTE_Mundy_HCI_Cortical_NOG_NeuronCount: CCTE's Neurite Outgrowth Assay in rat cortical cells for Neuron Count, Mundy Lab (AID 2284236; active means hit-call score of the fitted dose curve at least 0.9, where 1 is the maximum;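 further: neurons counted by imaging betaIII-tubulin and Hoechst stained cortical cells; cells exposed to compound for about 48 hours before fixation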)
# Outline: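 Read-out: neuron number by high-content imaging of betaIII-tubulin (Alexa Fluor-488) and Hoechst-labelled rat primary cortical cells.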
# [16] = CCTE_Mundy_HCI_Cortical_NOG_BPCount: CCTE's Neurite Outgrowth Assay in rat cortical cells for Branch Point Count, Mundy Lab (AID 2284237);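 further: branch points counted about two days after chemical exposure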
# Outline: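 Measured 50.33 h after dosing, this morphology endpoint uses rat primary cortical cultures labelled for betaIII-tubulin. Branch points are quantified by high-content imaging, with DMSO as negative control and baseline.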
# [17] = CCTE_Mundy_HCI_hNP1_Casp3_7: CCTE's Caspase-Glo 3/7 Assay in human neuroprogenitor cells for Apoptosis, Mundy Lab (AID 2284240)
# Outline: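 Apoptosis is scored by activated caspase-3/7 luminescence in WA09-derived neural progenitor cells, measured 26.5 h after chemical dosing. Values represent gain of signal relative to DMSO vehicle.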
# [18] = CCTE_Mundy_HCI_Cortical_Synap_Neur_Matur_NeuronCount: CCTE's Synaptogenesis and Neurite Maturation Assay in rat cortical cells for Neuron Count, Mundy Lab (AID 2284242; active means hit-call score of the fitted dose curve at least 0.9, where 1 is the maximum;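 further: hits reduce neuron count versus DMSO baseline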)
# Outline: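 Rat primary cortical cells, AraC added at DIV 5, dosed with media change from DIV 7 to DIV 12. Fixed, Hoechst-stained and immunolabelled for MAP2 and synaptophysin; neuron number counted by high-content imaging, loss fitted versus DMSO.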
# [19] = IUF_NPC2a_radial_glia_migration_120hr: Leibniz Research Institute for Environmental Medicine (IUF) 120-hour Neural Progenitor Cell Migration Assay for Radial Glia Migration (NPC2a) (AID 2284298)
# Outline: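 In this multiplexed test, fetal hNPC spheres migrate radially on poly-D-lysine/laminin in N2 medium (37C, 5% CO2, pH 7.2-7.6) under continuous compound exposure over five days. Migration is scored at 120 h from automated Hoechst nuclear imaging.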
# [20] = IUF_NPC2a_radial_glia_migration_72hr: Leibniz Research Institute for Environmental Medicine (IUF) 72-hour Neural Progenitor Cell Migration Assay for Radial Glia Migration (NPC2a) (AID 2284299)
# Outline: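 Human fetal neural progenitor spheres (0.3 mm) plated on poly-D-lysine/laminin in N2 differentiation medium and exposed from day 0 at 7 concentrations; radial glia migration distance from sphere edge measured at 72 h on brightfield images, mean of four directions, vs DMSO.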
# [21] = IUF_NPC3_neuronal_differentiation_120hr: Leibniz Research Institute for Environmental Medicine (IUF) 120-hour Neuronal Differentiation Assay (NPC3) (AID 2284301)
# Outline: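 Single 0.3 mm neurospheres from human fetal cortex were plated in differentiation medium containing test compound. Medium was half-replaced on day 3. After 120 h cells were fixed, immunostained and imaged, and neuronal fraction was scored against DMSO control.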
# [22] = IUF_NPC4_neurite_length_120hr: Leibniz Research Institute for Environmental Medicine (IUF) 120-hour Neuronal Morphology Assay for Neurite Length (NPC4) (AID 2284302)
# Outline: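 Read-out is mean neurite length in µm of TUBB3-positive neurons, skeletonized from high-content fluorescence images after 120 h. Single 0.3 mm primary human neural progenitor spheres differentiated on poly-D-lysine/laminin under continuous compound exposure; DMSO was baseline.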
# [23] = IUF_NPC4_neurite_area_120hr: Leibniz Research Institute for Environmental Medicine (IUF) 120-hour Neuronal Morphology Assay for Neurite Area (NPC4) (AID 2284305; active means hit-call score of the fitted dose curve at least 0.9, where 1 is the maximum)
# Outline: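 Neurite area is read out as the mean pixel area, excluding nuclei, of skeletonized TUBB3-positive neurons imaged after 120 h. Primary human neural progenitor spheres differentiated on poly-D-lysine/laminin with compound present from day 0. Activity was referenced to DMSO controls.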
# [24] = IUF_NPC2-5_cytotoxicity_120hr: Cytotoxicity Assessment at 120 hours in the Leibniz Research Institute for Environmental Medicine (IUF) Neural Progenitor Cell Migration and Differentiation Assay (NPC2-5) (AID 2284307; active means hit-call score of the fitted dose curve at least 0.9, where 1 is the maximum;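 on AC50: LDH released into supernatant as membrane damage marker via resorufin fluorescence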)
# Outline: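 Fluorescence (RFU) from LDH-driven resazurin reduction in medium supernatants measured loss of membrane integrity after 120 h of compound exposure of differentiating primary human neural progenitor spheres on an extracellular matrix.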
# [25] = IUF_NPC2-5_cell_number_120hr: Cell Number Assessment at 120 hours in the Leibniz Research Institute for Environmental Medicine (IUF) Neural Progenitor Cell Migration and Differentiation Assay (NPC2-5) (AID 2284308);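 further: count of Hoechst-stained nuclei in migration zone around plated human neural progenitor spheres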
# Outline: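 Cell number is taken as all Hoechst-positive nuclei detected in the area into which cells migrate out of the sphere, scored at 120 h and referenced to DMSO solvent control, which was kept at no more than 0.1%.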
# [26] = IUF_NPC2-5_viability_120hr: Viability Assessment at 120 hours in the Leibniz Research Institute for Environmental Medicine (IUF) Neural Progenitor Cell Migration and Differentiation Assay (NPC2-5) (AID 2284312)
# Outline: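 Alamar blue resorufin fluorescence read after 5 days of differentiation, with compound present from day 0 and replenished at day 3. Primary hNPC spheres on laminin-coated plates, 37C; seven concentrations plus solvent control, fitted against DMSO.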
# [27] = TAMU_PeakParms_SingleDonor1434_Asystole: Texas A&M University (TAMU) 1.5-hr Human Induced Pluripotent Stem Cell (iPSC)-derived Cardiomyocytes Calcium (Ca+2) Flux Assay for Cardiotoxicity: Asystole (quiescence of beating) (AID 2284328; active means hit-call score of the fitted dose curve at least 0.9, where 1 is the maximum)
# Outline: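 Average Ca2+-flux peak frequency (beats/s) was recorded in single-donor iPSC-derived cardiomyocytes after 90 min exposure (0.2–100 uM final, 0.5% DMSO). Asystole POD set as EC95 against DMSO, no preprocessing.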
# [28] = IUF_NPC1_cytotoxicity_72hr: Cytotoxicity Assessment at 72 hours in the Leibniz Research Institute for Environmental Medicine (IUF) Neural Progenitor Cell Proliferation Assay (NPC1) (AID 2284332; active means hit-call score of the fitted dose curve at least 0.9, where 1 is the maximum;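 further: rising LDH signal means more cytotoxicity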)
# Outline: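 Human fetal neural progenitor spheres (0.3 mm) in EGF/FGF proliferation medium, 37C, exposed 72 h without renewal. LDH release in supernatant read by resorufin fluorescence; gain of signal scored relative to dynamic range.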
# [29] = CCTE_Mundy_HCI_iCellGluta_NOG_NeuronCount: CCTE's Neurite Outgrowth Assay in iCellGluta cells for Neuron Count, Mundy Lab (AID 2284340; active means hit-call score of the fitted dose curve at least 0.9, where 1 is the maximum;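 further: cells fixed about 48 h after compound addition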)
# Outline: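 Neuron count read by automated high-content imaging of Hoechst 33342 and betaIII-tubulin/Alexa Fluor-488 labelling in human iPSC glutamatergic neurons. Activity fitted relative to DMSO.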
# [30] = CCTE_Mundy_HCI_iCellGluta_NOG_NeuriteCount: CCTE's Neurite Outgrowth Assay in iCellGluta cells for Neurite Count, Mundy Lab (AID 2284342; active means hit-call score of the fitted dose curve at least 0.9, where 1 is the maximum;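 further: chemical exposure about 48 hours starting 2 hours after plating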)
smiles,measurement,setting,value
[CH3][Hg][Cl],AC50,[1],881 nM (active)
same,AC50,[2],493 nM (active)
same,AC50,[3],222 nM (active) and 316 nM (active)
same,AC50,[4],428 nM (active)
same,AC50,[5],21200 nM (active)
same,AC50,[6],582 nM (active)
same,AC50,[7],118 nM (active)
same,AC50,[8],99 nM (active)
same,AC50,[9],172 nM (active)
same,outcome,[10],inactive
same,AC50,[11],2120 nM (active)
same,AC50,[12],381 nM (active)
same,AC50,[13],5000 nM (active)
same,AC50,[14],8350 nM (active)
same,AC50,[15],708 nM (active) and 631 nM (active)
same,AC50,[16],244 nM (active)
same,AC50,[17],1150 nM (active)
same,AC50,[18],850 nM (active)
same,AC50,[19],1.05 µM (active) and 160 nM (active)
same,AC50,[20],1.11 µM (active) and 255 nM (active)
same,AC50,[21],325 nM (active) and 124 nM (active)
same,AC50,[22],298 nM (active) and 69.7 nM (active)
same,AC50,[23],629 nM (active) and 78.3 nM (active)
same,AC50,[24],275 nM (active)
same,outcome,[24],inactive
same,AC50,[25],823 nM (active) and 130 nM (active)
same,AC50,[26],276 nM (active)
same,outcome,[26],inactive
same,outcome,[27],inactive
same,outcome,[28],inactive
same,AC50,[29],80.6 nM (active)
same,AC50,[30],96.5 nM (active)
